High-throughput results deposited in PubChem BioAssay by National Center for Advancing Translational Sciences (NCATS).
gsp agonist: gsp mutant agonism; gsp mutant cells, cAMP HTRF, 30 min; Potency, µM (series often up to 76.9 µM), for inactives: at the highest dose activation (cAMP increase), actives largely listed as activators; hit rate 0.13% among 340,000; AID 624287; active = well fitted activation curve with a large enough effect; inconclusive = small, poorly fitted or top-dose-only effect, or another doubt; inactive = no such curve, though single readings can be large or run the other way; cell line not stated here;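 also: phosphodiesterase inhibitor Ro 20-1724 added with compounds to block cAMP breakdown; potency is read from the fitted curve at half-maximal effect; nearly all actives have a fitted effect of over 60% in size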
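Cells in DMEM/10% FBS with G418 were pretreated with compounds in DMSO plus […] (300 uM stock) for 30 min at 37C. cAMP was measured by HTRF (cAMP-d2 plus anti-cAMP antibody-K) after 30 min at room temperature.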
Akt phos inh: inhibitors of Akt phosphorylation | Neuro2A IGF-stimulated pAkt S473 HTRF, 20 min; active compounds read low | activity change, % for hits at 50 µM | hit rate 0.32% among 360,000; in the data active = activity change below about -80%; inconclusive = mostly about -51% to -80%; also: % is scaled to controls: 0 for no effect and ±100 for the full control effect
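Single-point screen (50 µM final compound) in Neuro2A cells stimulated 20 min with 6 nM IGF at 37 deg C. After lysis, Ser473-phosphorylated Akt read by HTRF (ex 330 nm, em 615/665 nm) as the 665/615 ratio.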
RXFP1 ag: RXFP1 (human) receptor agonism; Potency, µM (titrated, usually from 57.5 µM), inactives show top-dose activation, hits mostly activators; HEK293T-RXFP1 cAMP TR-FRET, 30 min; response scale: percent of porcine relaxin response, buffer zero; hit rate 0.3% among 370,000; active = well fitted activation curve with a large enough effect; inconclusive = small, poorly fitted or top-dose-only effect; also: potency is read from the fitted curve at half-maximal effect; % is scaled to controls: 0 for no effect and ±100 for the full control effect; nearly all actives have a fitted effect of over 60% in size
Target sequence (Q9HBX9 whole entry, looked up): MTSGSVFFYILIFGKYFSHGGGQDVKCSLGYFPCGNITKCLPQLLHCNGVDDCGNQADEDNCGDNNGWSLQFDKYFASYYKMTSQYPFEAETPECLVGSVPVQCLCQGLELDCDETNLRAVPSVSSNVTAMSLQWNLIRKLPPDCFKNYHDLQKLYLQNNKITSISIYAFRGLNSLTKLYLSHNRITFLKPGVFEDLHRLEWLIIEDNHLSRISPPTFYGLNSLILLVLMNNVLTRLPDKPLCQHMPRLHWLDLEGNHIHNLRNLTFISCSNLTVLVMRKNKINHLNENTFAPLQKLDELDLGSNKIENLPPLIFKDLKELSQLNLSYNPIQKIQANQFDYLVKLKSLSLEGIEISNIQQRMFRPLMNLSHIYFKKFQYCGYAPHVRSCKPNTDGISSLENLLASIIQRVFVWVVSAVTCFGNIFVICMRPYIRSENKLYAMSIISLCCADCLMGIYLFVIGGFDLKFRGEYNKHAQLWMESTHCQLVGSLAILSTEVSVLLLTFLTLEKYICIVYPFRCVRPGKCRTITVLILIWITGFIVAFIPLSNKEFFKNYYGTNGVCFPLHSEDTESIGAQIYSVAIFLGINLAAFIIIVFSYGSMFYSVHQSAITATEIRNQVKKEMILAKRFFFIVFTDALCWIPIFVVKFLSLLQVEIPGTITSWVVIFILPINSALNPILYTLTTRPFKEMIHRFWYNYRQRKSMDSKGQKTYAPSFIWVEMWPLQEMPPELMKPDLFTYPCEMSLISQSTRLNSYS
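cAMP rise read by TR-FRET after 30 min, 37C compound exposure (up to 58 uM) in RXFP1-transfected HEK293 cells with Ro 20174 present. EC50 from Hill-equation fits, with 29 nM porcine relaxin as 100% and buffer as basal.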
gsp antag: gsp mutant antagonism; gsp-mutant cells, cAMP HTRF, 30 min; Potency, µM (titrated, usually from 76.9 µM), for inactives: at the top dose activity change, negative = inhibition, hits mostly inhibitors; hit rate 0.4% among 340,000; AID 624288; calls by dose curve; cell line not stated here;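 also: intracellular cAMP measured with PDE inhibitor Ro 20-1724 present during compound exposure; potency is read from the fitted curve at half-maximal effect; % is scaled to controls: 0 for no effect and ±100 for the full control effect; nearly all actives have a fitted effect of over 65% in size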
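Measurement of cellular cAMP by homogeneous time-resolved fluorescence following a 30 min compound exposure at 37C. The PDE inhibitor […] was present throughout; the assay buffer was DPBS with 0.05% BSA and 0.005% Tween 20.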
RXFP1 antagonist: antagonists of human relaxin receptor RXFP1; HEK293-RXFP1, relaxin-stimulated cAMP HTRF, 30 min; active compounds read low; activity change, negative = inhibition, % at 57.5 µM; hit rate 0.59% among 350,000; Q9HBX9;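 active = activity change of -60% or lower, but not beyond a set lower limit; inconclusive = change between -60% and -40%, or beyond the set limit; inactive = change above -40%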; also: % is scaled to controls: 0 for no effect and ±100 for the full control effect
* marks the source's active call; other numbers are inactive results; i = inactive; ? = inconclusive; . = no result given; [ ] = remark or other dose. Sampled rows, rich in hits. Any-hit rate of the full collection: about 1.2%.

SMILES	gsp agonist	Akt phos inh	RXFP1 ag	gsp antag	RXFP1 antagonist
CCn1ncc(C(=O)Nc2ccc(S(=O)(=O)N3CCCC3)cc2)c1C	-44%	-123%*	1%	-5%	-25
COc1ccccc1CNC(=O)COC(=O)c1ccc(Cl)c(N)c1	-9%[15.4 µM]	i	-5%	11µM*	-12
Cc1ccc(C(c2sc3nc(-c4ccco4)nn3c2O)N2CCN(Cc3ccccc3)CC2)cc1 (configuration not stated)	.	.	0%	.	-16
CCOCCOC(=O)/C=C/c1ccc(OC)cc1	.	.	.	.	32
O=C(COC(=O)c1ccc(Cl)cc1)NC(=O)NC1CCCC1	13%[15.4 µM]	i	-1%	6%	10
COc1ccc(S(=O)(=O)n2nc(C)c(S(=O)(=O)N3CCCCCC3)c2C)cc1C	.	.	1%	.	.
CCOc1ccc2nc3c(cc2c1)CN(CCOC)C(=NC)S3	13%	-88%*	?	5%	5
Nc1ncnc2c1ncn2C1OC(CO)C(O)C1O (configuration not stated)	2%	i	14µM*	10%	1
CC(=O)N(c1onc(C)c1C)S(=O)(=O)c1ccc(N)cc1	.	.	.	.	-11
NS(=O)(=O)c1ccc(CCNC(=O)C2CCN(c3ncnc4c3nc3n4CCCCC3)CC2)cc1	?	.	16µM*	1%	15
CC12CCC(C/C1=N/OC(=O)c1cccc([N+](=O)[O-])c1)C2(C)C (configuration not stated)	-3%	i	0%	-12%	-3
Cc1cc(=O)[nH]c(SCC(=O)O)c1C#N	0%	i	0%	6%	1
Cc1nn(-c2ccccc2)c(C)c1NC(=O)COc1ccc(C#N)cc1	-1%	i	0%	1%	-5
O=C(NNC(=O)c1cc(-c2ccccc2)nc2ccccc12)Nc1cccc(Cl)c1	11%	i	1%	?	-24
O=C1CCSC2(C(=O)N(Cc3ccc(F)cc3)c3ccccc32)N1c1ccc(F)c(F)c1 (configuration not stated)	.	.	-2%	.	-72*
CCc1cccc(NC(=O)Cn2nc3c4cc(F)ccc4n(Cc4cccc(C)c4)cc-3c2=O)c1	.	.	1%	.	1
Cc1nc2ccccc2c(=O)n1NC(=O)Cc1ccc(Br)cc1	?	-81%*	9%	15%	-13
O=C(CCNS(=O)(=O)c1cccc2nsnc12)NCCC1=CCCCC1	-9%	-111%*	3%	-3%	-4
CCCOc1ccc(OC(=O)c2cn(-c3ccc(OC)cc3)c(=O)c3ccccc23)cc1	.	.	6%	.	-16
CCOc1ccc(Cn2c(O)cc(=O)[nH]c2=O)cc1	17%	-117%*	0%	-12%	3
CCc1cc2c(=O)c(-c3ccc4c(c3)OCCO4)c(C)oc2cc1OS(C)(=O)=O	-19%	i	1%	50µM*	5
CCCCCCCCNc1ncnc2ccccc12	5%	.	-2%	0.89µM*	-10
COc1cccc(C2C(C#N)=C(N)OC3=C2C(=O)CC(c2ccco2)C3)c1OCc1ccc(F)cc1 (configuration not stated)	17%	i	3%	15%	7
C1=C(c2ccccc2)Nc2nnnn2C1c1cccs1 (configuration not stated)	1%	-111%*	1%	8%	?
CCOC(=O)c1ccc(N2CCN(C(C)=O)CC2)c(NC(=O)c2cccnc2)c1	6%	i	7%	50µM*	0
SMILES	gsp agonist	Akt phos inh	RXFP1 ag	gsp antag	RXFP1 antagonist
COc1ccc(C(=O)c2ccccc2)c2c(O)ccc(C(=O)c3ccccc3)c12	-11%	.	0%	28µM*	-21
O=C(Nc1ccc(N2CCCCCC2)cc1)c1ccccc1Cl	?	i	1%	5%	-31
c1cncc(-c2nnc3n2N=C(c2cccs2)CS3)c1	17%	-114%*	3%	11%	-9
O=C(Oc1cccc2cccnc12)c1ccco1	-41%	-110%*	-3%	12%	-8
COc1ccc(CCNC(=O)c2ccc3c(c2)N(Cc2ccc(F)cc2)CCS3)c(OC)c1	7.1µM*	i	20%	-15%	26
COc1ccc(-n2c(SCC(=O)Nc3cccc4ccccc34)nc(O)cc2=O)cc1	3%[15.4 µM]	i	3%	-26%	-66*
O=C(O)COc1ccc(/C=C/c2nc(-c3ccccc3O)n[nH]2)cc1	-126%	i	0%	-6%	2
O=C(CS(=O)Cc1ccco1)NC/C=C\COc1cc(CN2CCCCC2)ccn1 (configuration not stated)	.	.	.	.	-12
Cc1ccc(OCc2cc(C(=O)N(C)CCc3nc4ccccc4[nH]3)no2)cc1C	2%	i	0%	35µM*	-3
N#C/C(=C\c1cccc(Oc2ccccc2)c1)C(=O)N1CCOCC1	12%[15.4 µM]	i	0%	1%	-102*
O=C1c2ccccc2C(=O)N1CCCc1cn(C[C@H]2CC[C@@H]([C@@H]3CC[C@H](Cn4cc(CCCN5C(=O)c6ccccc6C5=O)nn4)O3)O2)nn1	.	i	-1%	-7%	.
O=C(Nc1cccc(Cl)c1Cl)c1cc(S(=O)(=O)N2CCC3(CC2)OCCO3)ccc1F	.	.	-3%	.	-5
CCCC(C(=O)O)n1c(O)c(C=C2N=c3ccccc3=N2)sc1=S (configuration not stated)	-40%	i	-14%	-11%	-61*
COC(=O)C1C(=O)c2c([nH]c(C(=O)OC3CCCC3C)c2C)CC1C (configuration not stated)	-42%	i	1%	-23%	-63*
COc1ccc(Cc2nnc(SCC(=O)Nc3ccc(C)cc3C)[nH]c2=O)cc1	-19%	i	0%	-9%	0
COc1ccccc1NS(=O)(=O)c1cc(NC(=O)c2ccc(Cl)nc2)ccc1Cl	1%[15.4 µM]	i	0%	32µM*	-19
C[C@H]1c2cccc(O)c2C(O)=C2C(=O)C3(O)C(O)=C(C(N)=O)C(=O)[C@@H](N(C)C)[C@@H]3[C@@H](O)[C@@H]21 (some centres not stated)	.	i	0%	3%	.
CCCc1[nH]nc2c1C1(C(=O)N(CC)c3ccccc31)C(C#N)=C(N)O2 (configuration not stated)	40%	-110%*	1%	-8%	-2
COc1cc(OC)cc(-c2nc3nc(C)c(CCC(=O)Nc4ccc(Cl)cc4)c(C)n3n2)c1	.	.	4%	.	.
CCc1ccccc1NC(=O)C1C(c2ccccc2)C1(Cl)Cl (configuration not stated)	21%	-107%*	-1%	-25%	-5
O=C1CCSC2(C(=O)N(Cc3ccc(F)cc3)c3ccccc32)N1c1ccccc1 (configuration not stated)	.	.	-2%	.	-62*
O=C(Nc1ccc(C(=O)N2CCOCC2)cc1)c1ccccc1	.	i	.	4%	.
O=C(CCN1C(=O)/C(=C/c2ccccc2F)SC1=S)Nc1cccnc1	-2%	i	2%	?	-8
COc1cc(NS(=O)(=O)c2ccc(N)cc2)nc(C)n1	.	.	.	.	-10
CCCCN1CC(c2nc3ccccc3n2CCCCOc2ccccc2C)CC1=O (configuration not stated)	.	.	-1%	.	.
